This is an account of results in PubChem BioAssay AID602438 (Sanford-Burnham Center for Chemical Genomics, 2012).

The structures appear in SMILES notation. Out of some 360,000 compounds screened, about 3,100 (0.86%) were called active. This excerpt belongs to a sample that is enriched for actives. Unmarked numbers belong to inactive results.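 Rule for the calls: active = inhibition or corrected inhibition above about 18%, plus a signal ratio from 0.5 to 1.5 (limit read from the data, passing the limit was not always enough); inactive = the rest.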

The target in the test is Neuropilin-1 (Homo sapiens) (UniProt O14786). Put plainly: modulators of CendR peptide binding to NRP-1, primary screen, biochemical, fluorescence polarization, uHTS (AID 602438). The settings on record: FAM-RPARPAR peptide binding to NRP-1, fluorescence polarization; at 25 µM; active compounds read high.
Neuropilin-1 (Homo sapiens), sequence (O14786 whole entry, looked up): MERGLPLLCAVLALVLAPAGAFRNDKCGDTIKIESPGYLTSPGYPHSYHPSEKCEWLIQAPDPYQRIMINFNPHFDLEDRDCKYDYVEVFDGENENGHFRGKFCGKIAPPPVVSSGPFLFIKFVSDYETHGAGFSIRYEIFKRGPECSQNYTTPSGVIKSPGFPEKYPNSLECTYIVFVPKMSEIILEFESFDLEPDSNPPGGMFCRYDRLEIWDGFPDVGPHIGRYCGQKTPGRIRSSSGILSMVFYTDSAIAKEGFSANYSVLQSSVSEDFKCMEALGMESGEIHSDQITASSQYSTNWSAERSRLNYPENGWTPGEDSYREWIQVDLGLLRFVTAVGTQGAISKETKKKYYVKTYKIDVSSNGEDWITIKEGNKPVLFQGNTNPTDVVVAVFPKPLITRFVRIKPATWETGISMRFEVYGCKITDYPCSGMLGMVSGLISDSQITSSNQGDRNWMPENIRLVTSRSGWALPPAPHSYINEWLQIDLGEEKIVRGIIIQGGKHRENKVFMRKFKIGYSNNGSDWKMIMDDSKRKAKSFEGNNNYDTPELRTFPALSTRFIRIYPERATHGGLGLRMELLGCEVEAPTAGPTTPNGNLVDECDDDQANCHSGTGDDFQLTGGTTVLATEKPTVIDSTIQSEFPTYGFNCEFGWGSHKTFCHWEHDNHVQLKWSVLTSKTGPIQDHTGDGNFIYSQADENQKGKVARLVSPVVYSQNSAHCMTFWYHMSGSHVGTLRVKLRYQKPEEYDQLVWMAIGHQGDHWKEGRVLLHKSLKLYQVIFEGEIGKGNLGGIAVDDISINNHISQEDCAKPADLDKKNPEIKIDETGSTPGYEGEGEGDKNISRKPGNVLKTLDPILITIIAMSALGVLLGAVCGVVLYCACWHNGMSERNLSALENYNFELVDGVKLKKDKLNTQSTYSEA
On to `CC(C)(C)NC(=O)C(=O)NCc1ccncc1`, for which the inhibition was -1.7%.

On to `Cc1cc(C)c(S(=O)(=O)N2C=CC(C(F)(F)F)=NCC2)c(C)c1`, for which the inhibition is 3.5%.

Regarding `CCCn1nc2cc(C(=O)NCc3ccccc3)ccc2c1OCC`, the inhibition is 27% (active).

As for `COCCNC(=O)c1ccc2c(c1)ncn2-c1ccc(C)c(Cl)c1`, the inhibition is 37.8% (active).

In the case of `CC1C(=O)N(Cc2cn(CC3CCCCC3)nn2)CCS(=O)(=O)N1Cc1ccc(-c2cccc(N(C)C)c2)cc1` (stereo not drawn), the inhibition is -7%.

Regarding `O=C(CSc1n[nH]c(-c2cccnc2)n1)Nc1ccnc2ccccc12`, the inhibition was -6.1%.

`CCc1nnc(NC(=O)CSc2nnc(COc3ccc(C#N)cc3)n2-c2ccccc2)s1`: the inhibition is 0.5%.

Turning to `O=C(COC(=O)c1ccc(S(=O)(=O)Nc2ccccc2)cc1)NCC1CCCO1` (stereo not drawn), the inhibition was 9.7%.

For the compound `O=C1CCC(Cc2ccccc2)N1` (stereo not drawn), the inhibition was -7%.

For the compound `COc1cccc(-c2ccc3c(c2)N(Cc2ccccc2OC)C(=O)C(C)S3)c1` (stereo not drawn), the inhibition is 21.5% (active).

As for `COCCN(C(=O)COC(=O)Cc1cccc(OC)c1)c1c(N)n(Cc2ccccc2)c(=O)[nH]c1=O`, the inhibition was 3.8%.

Take `Cc1cc(C(=O)Nc2ccc(C)c(S(=O)(=O)N3CCOCC3)c2)c2ccccc2n1`: the inhibition was -3.5%.

For `CCOCCCn1c(SCC(=O)Nc2cc(OC)ccc2OC)nc2ccccc2c1=O`, the inhibition was 6.3%.

Turning to `CCCN(CCC)S(=O)(=O)c1ccc(C(=O)NNC(=O)c2cc(OC)c(OC)c(OC)c2)cc1`, the inhibition is -2.3%.

For `Cc1ccc(F)c(S(=O)(=O)NC(=O)C2(C)CCN2C(=O)CCc2cccs2)c1` (stereo not drawn), the inhibition is 0.1%.

Turning to `COc1ccc(-c2c(C)cc3oc(=O)cc(-c4ccccc4)c3c2C)cc1C=O`, the inhibition is 34.1% (active).

As for `Cc1ccc(NC(=O)CCN2C(=O)c3ccccc3C2=O)cc1C`, the inhibition is 15.6%.

Regarding `O=C(c1ccc(F)cc1)C1CCN(Cc2cn[nH]c2-c2ccccc2)CC1`, the inhibition was -10.4%.

Consider `O=C(NCCCc1ccccc1)C1CCC(=O)N(CCc2ccc(Cl)cc2)C1` (stereo not drawn), for which the inhibition is 8.8%.

Take `Cc1ccccc1NC(=O)CSc1ccc2nnc(-c3ccccn3)n2n1`: the inhibition is 8.8%.

For `CCOc1ccc(N(CC(=O)NCCOc2ccccc2OC)S(=O)(=O)c2ccccc2)cc1`, the inhibition was -4.4%.

As to `COC(=O)C1(C(=O)OC)C[C@H](c2ccccc2)N(Cc2ccccc2OC)[C@@H]1c1ccccc1`, the inhibition was 18.8%.

Regarding `CC(=O)N1c2ccc(S(=O)(=O)N3CCC(C(=O)NCc4ccc(F)cc4)CC3)cc2CC1C` (stereo not drawn), the inhibition was -3.5%.

`Nn1c(SCC(=O)NC(=O)NC2CCCC2)nnc1-c1ccccc1F`: the inhibition is -0.3%.

As to `Cc1ccc(C(C(=O)NCC2CCCO2)N(C(=O)c2snc(C(N)=O)c2N)c2ccc(C(C)C)cc2)o1` (stereo not drawn), the inhibition is -5.9%.

With `CCOC(=O)C1=CC[C@@H](c2ccccc2)N(S(=O)(=O)c2ccc(C)cc2)[C@H]1c1ccc(CC)cc1`, the inhibition is 11.1%.

With `CCOC(=O)c1c(C)nn(-c2ncccc2NC(=O)CCC(=O)O)c1C`, the inhibition was 21.7%.

Turning to `CCOC(=O)N1CCN(C(c2ccnc3ccccc23)c2nnnn2-c2c(C)cccc2C)CC1` (stereo not drawn), the inhibition is -13.7%.

As for `Cc1ccccc1NC(=O)c1cc(S(=O)(=O)N2CCOCC2)cs1`, the inhibition was 15%.

Regarding `O=C(O)C1CCCN(CCC=C(c2ccccc2)c2ccccc2)C1` (stereo not drawn), the inhibition was 1.9%.

For `O=c1ccc(S(=O)(=O)N2CCCC2)cn1Cc1nc(-c2ccccc2)no1`, the inhibition was 3.3%.

Consider `CCOC(=O)c1cc2cc(C)ccc2[nH]1`, for which the inhibition is 1.1%.

As for `COC(=O)C1(C(=O)OC)C/C=C\CN(S(=O)(=O)c2ccccc2[N+](=O)[O-])CCC1`, the inhibition is 4.4%.

Regarding `CCc1cc2c(=O)c(-c3ccon3)c(N)oc2cc1OC`, the inhibition was 36.1% (active).

`CC(NCc1ccccc1OC1CCCC1)c1ccccc1` (stereo not drawn): the inhibition was -0.1%.

On to `O=[N+]([O-])/C=C/c1ccc2c(ccn2Cc2ccccc2)c1`, for which the inhibition is -5.7%.

Regarding `COc1cccc(/C=N/NC(=O)C(=O)N2CCCC2)c1`, the inhibition is -7.9%.

On to `COC(=O)CCCC1=CC2=C(c3ccccc3)C(=O)C(C)(OC(=O)C3CCCC3)C(=O)C2=CN1c1ccc(OC)cc1` (stereo not drawn), for which the inhibition was -6.8%.

Regarding `COc1cc(NC(=O)COC(=O)c2ccc([N+](=O)[O-])s2)cc(OC)c1OC`, the inhibition is -5.2%.

For `CCC(=O)c1ccc(OC(=O)/C=C/c2cc(OC)c(OC)c(OC)c2)cc1`, the inhibition was 2.2%.

In the case of `O=C(O)c1ccccc1N=N/C(=N/Nc1cc(S(=O)(=O)O)ccc1O)c1ccccc1`, the inhibition was 41.5% (active).

With `Cc1ccccc1C(=O)N1CCC(C(=O)Oc2ccc(C#N)cc2)CC1`, the inhibition was -0.1%.

For the compound `Cc1ccc(S(=O)(=O)NNC(=O)Nc2cccc3ccccc23)cc1`, the inhibition was 1.8%.

On to `CCCCn1nnnc1C(c1cc2ccccc2o1)N(C)Cc1ccc(Cl)c(Cl)c1` (stereo not drawn), for which the inhibition was 26.3% (active).

As for `C=CCN1CCN(c2ccncc2S(=O)(=O)N2CCN(C)CC2)CC1`, the inhibition was 1.6%.

With `CCOc1ccc2c(c1)C(c1ccc(C)cc1)=NNC(c1ccc(C)cc1)=N2`, the inhibition is 5.9%.

With `CC(=O)NCC(=O)N(C)C(C(=O)Nc1ccc2c(c1)OCCO2)c1ccccc1` (stereo not drawn), the inhibition was -6%.

In the case of `COc1ccc(C)cc1N(CC(=O)NC(C)c1ccccc1)S(C)(=O)=O` (stereo not drawn), the inhibition was 3.7%.

For `COc1ccccc1N1CCN(C(=O)c2cc(=O)c3cc(C)cc(C)c3o2)CC1`, the inhibition is 14.6%.

For `O=C1N[C@H](Cc2c[nH]c3ccccc23)COC(=O)[C@H](Cc2ccc(F)cc2)C/C=C\C[C@H]1CC(=O)N(CCO)Cc1ccccc1`, the inhibition is 22.7% (active).

Turning to `COc1cccc(NC(=O)C2(C)CCN2C(=O)CCC2CCCC2)c1` (stereo not drawn), the inhibition was -6.9%.

In the case of `Cc1ccc(-c2noc(-c3ccccc3C(=O)NCC3CCCO3)n2)cc1` (stereo not drawn), the inhibition was 28% (active).

Turning to `COc1cc2c(cc1OC)C(Nc1ccc(S(N)(=O)=O)cc1)=NC(C)(C)C2`, the inhibition is 26.3% (active).

Consider `CCOC(=O)Cc1ncccc1C(=O)Nc1ccc(OC(F)(F)F)cc1`, for which the inhibition was 29.7% (active).

`O=C1OC[C@@H]2CCCN2C(=O)[C@H](CC(=O)N(CCO)Cc2ccccc2)C/C=C\CC[C@@H]1Cc1ccc(F)cc1`: the inhibition was 4.4%.

For `CC(C)Sc1nc(N)nc2c1ncn2C1OC(CO)C(O)C1O` (stereo not drawn), the inhibition is -1.6%.

Turning to `O=c1nc(NO)ccn1C1CCCO1` (stereo not drawn), the inhibition is 7.6%.

Turning to `Cc1ccc(CN2CCCOCCS2(=O)=O)cc1`, the inhibition is 4%.
